Measurements reported in PubChem BioAssay.
The source made the active and inactive calls.

Columns and labels:
[1] = binders of probe aFSTL3 on microarray, primary screen, stem cell growth factor project, biochemical, small-molecule microarray, fluorescence 635/667 (AID 1064); conditions: higher = more signal;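 further: measures binding of the biotinylated anti-FSTL3 antibody to printed compounds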
[2] = binders from COS7 lysate, DM2A8 probe, primary screen, torsin A project, cell lysate, small-molecule microarray, fluorescence 635/667 (AID 1065); conditions: higher = more signal, COS7 lysate expressing mutant human TOR1A
[3] = binders of probe aFGF2 on microarray, primary screen, stem cell growth factor project, biochemical, small-molecule microarray, fluorescence 635/667 (AID 1067); conditions: higher = more signal;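 further: measures binding of biotinylated aFGF2 protein to printed compounds on slides; z-score merges feature fluorescence and signal-to-noise across triplicate slides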
[4] = binders of probe aFGF10 on microarray, primary screen, stem cell growth factor project, biochemical, small-molecule microarray, fluorescence 635/667 (AID 1071); conditions: higher = more signal;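 further: score merges 667 nm spot intensity and signal to noise from triplicate slides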
[5] = biological target: Neurogenic locus notch homolog protein 2 (Homo sapiens) (UniProt Q04721); experiment: Notch2 binders on small-molecule microarrays, primary screen, biochemical, small-molecule microarray, 635 nm fluorescence, stem cell growth factors (AID 1073); conditions: Notch2 binding, higher = more signal
Sequence of Neurogenic locus notch homolog protein 2 (Homo sapiens) (Q04721 whole entry, looked up, canonical isoform): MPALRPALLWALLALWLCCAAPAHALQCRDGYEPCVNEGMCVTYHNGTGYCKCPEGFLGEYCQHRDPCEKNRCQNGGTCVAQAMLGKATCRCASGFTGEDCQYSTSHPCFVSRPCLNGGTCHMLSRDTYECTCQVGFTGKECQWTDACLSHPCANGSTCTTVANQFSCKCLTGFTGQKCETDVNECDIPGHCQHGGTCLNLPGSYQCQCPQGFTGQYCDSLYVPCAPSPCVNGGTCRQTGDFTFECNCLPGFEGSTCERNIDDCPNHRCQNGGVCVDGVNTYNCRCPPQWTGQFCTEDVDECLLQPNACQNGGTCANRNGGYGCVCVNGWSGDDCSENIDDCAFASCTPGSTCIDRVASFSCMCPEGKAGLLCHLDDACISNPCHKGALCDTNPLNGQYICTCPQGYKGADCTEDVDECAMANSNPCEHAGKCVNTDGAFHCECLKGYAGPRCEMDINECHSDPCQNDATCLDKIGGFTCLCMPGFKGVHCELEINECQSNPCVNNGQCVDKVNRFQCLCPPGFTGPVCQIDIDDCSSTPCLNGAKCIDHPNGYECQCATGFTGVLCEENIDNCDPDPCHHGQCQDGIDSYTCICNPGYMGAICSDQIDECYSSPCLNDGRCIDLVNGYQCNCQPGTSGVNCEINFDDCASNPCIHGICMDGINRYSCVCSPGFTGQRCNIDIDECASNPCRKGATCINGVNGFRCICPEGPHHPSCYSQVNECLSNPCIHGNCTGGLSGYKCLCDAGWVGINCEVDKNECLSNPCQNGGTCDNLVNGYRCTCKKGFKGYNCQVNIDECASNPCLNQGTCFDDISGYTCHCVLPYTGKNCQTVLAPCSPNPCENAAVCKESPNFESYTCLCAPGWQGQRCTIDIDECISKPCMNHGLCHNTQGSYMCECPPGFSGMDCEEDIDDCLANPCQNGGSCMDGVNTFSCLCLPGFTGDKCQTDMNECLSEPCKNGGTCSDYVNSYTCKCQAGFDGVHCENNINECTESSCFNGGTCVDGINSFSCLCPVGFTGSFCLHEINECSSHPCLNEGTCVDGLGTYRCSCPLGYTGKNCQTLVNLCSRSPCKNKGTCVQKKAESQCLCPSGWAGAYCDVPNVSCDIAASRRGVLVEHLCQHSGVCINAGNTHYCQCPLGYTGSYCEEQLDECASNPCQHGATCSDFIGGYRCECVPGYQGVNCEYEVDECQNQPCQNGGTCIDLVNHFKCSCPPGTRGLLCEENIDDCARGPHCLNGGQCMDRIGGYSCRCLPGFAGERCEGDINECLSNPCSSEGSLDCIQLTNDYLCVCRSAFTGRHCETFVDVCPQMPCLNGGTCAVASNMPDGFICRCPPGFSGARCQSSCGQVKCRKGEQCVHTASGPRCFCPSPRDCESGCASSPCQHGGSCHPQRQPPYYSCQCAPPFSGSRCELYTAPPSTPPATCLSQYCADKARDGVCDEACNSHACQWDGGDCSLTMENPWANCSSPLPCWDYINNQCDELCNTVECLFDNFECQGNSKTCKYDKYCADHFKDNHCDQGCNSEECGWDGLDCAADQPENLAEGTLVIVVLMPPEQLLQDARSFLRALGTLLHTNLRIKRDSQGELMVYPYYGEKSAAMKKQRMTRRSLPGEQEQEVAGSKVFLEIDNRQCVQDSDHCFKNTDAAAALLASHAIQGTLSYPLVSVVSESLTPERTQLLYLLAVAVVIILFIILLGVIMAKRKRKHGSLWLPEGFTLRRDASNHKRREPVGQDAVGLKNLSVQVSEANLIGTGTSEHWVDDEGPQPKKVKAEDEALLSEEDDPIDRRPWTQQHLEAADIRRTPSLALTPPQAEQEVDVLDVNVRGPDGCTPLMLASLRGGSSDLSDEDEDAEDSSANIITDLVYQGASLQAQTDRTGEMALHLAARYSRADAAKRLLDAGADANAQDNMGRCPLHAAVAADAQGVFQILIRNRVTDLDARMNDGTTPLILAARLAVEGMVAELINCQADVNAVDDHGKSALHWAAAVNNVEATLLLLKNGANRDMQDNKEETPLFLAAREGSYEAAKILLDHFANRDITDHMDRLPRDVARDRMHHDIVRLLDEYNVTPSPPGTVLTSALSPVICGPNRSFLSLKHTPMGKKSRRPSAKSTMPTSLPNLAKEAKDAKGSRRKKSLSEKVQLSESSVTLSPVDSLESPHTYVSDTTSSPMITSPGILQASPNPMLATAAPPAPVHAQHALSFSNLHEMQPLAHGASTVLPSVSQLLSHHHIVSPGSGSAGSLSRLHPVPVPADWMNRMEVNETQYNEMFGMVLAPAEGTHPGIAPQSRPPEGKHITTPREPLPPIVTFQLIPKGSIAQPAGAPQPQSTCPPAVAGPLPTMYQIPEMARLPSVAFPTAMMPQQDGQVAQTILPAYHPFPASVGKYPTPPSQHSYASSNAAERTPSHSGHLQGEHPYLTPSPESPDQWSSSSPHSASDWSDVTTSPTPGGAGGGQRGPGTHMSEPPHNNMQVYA

[6] = biological target: Pro-neuregulin-1, membrane-bound isoform (Homo sapiens) (UniProt Q02297); experiment: NRG1 binders on small-molecule microarrays, primary screen, psychiatric disease protein project, biochemical, small-molecule microarray, fluorescence 635/667 (AID 1075); conditions: NRG1 binding, 635 nm fluorescence, higher = more signal;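 further: score combines 667 nm spot fluorescence with signal to noise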
Sequence of Pro-neuregulin-1, membrane-bound isoform (Homo sapiens) (Q02297 whole entry, looked up, the tested form may be a part, canonical isoform): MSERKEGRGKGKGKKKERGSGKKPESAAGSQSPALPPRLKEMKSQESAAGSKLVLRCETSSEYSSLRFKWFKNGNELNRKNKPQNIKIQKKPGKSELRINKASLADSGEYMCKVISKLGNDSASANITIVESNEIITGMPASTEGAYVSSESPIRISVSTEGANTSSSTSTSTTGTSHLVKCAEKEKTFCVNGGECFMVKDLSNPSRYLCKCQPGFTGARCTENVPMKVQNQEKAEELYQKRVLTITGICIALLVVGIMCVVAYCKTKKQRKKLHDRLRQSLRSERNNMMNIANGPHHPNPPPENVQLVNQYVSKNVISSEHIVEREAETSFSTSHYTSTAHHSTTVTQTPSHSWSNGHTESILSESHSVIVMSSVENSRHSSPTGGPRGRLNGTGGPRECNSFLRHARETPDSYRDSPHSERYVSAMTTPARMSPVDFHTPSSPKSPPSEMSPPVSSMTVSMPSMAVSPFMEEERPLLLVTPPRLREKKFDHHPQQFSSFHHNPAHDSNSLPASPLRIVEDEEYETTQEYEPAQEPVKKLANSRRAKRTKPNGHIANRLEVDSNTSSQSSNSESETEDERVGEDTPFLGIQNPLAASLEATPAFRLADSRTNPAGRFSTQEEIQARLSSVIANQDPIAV

[7] = system: Neuregulin-1 EGF-like domain; experiment: binders of neuregulin-1 EGF-like domain, primary screen, biochemical, small-molecule microarray, 635 nm fluorescence (AID 1081); conditions: small-molecule microarray binding, higher = more signal;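 further: binding of the protein to compounds printed on small-molecule microarray slides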
[8] = FRG1 promoter luciferase signal modulators, primary screen, FRG1 inhibition for FSHD, cell-based, C2C12 myotubes, firefly/Renilla luciferase, luminescence (AID 1084); conditions: higher = more signal, called active from +8 up or from −8 down
[9] = binders of probe aFST on microarray, primary screen, stem cell growth factor project, biochemical, small-molecule microarray, fluorescence 635/667 (AID 1086); conditions: higher = more signal;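 further: score merges 667 nm fluorescence with signal-to-noise of each printed compound spot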
[10] = binders of probe aHhip on microarray, primary screen, stem cell growth factor project, biochemical, small-molecule microarray, fluorescence 635/667 (AID 1087); conditions: higher = more signal;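 further: score merges spot fluorescence at 667nm with spot signal to noise ratio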

| SMILES | composite z-score [1] | composite z-score [2] | composite z-score [3] | composite z-score [4] | composite z-score [5] | composite z-score [6] | composite z-score [7] | z-score [8] | composite z-score [9] | composite z-score [10] |
| --- | --- | --- | --- | --- | --- | --- | --- | --- | --- | --- |
| CO[C@H]1COC(=O)[C@H](C)NC(=O)CC=C[C@@H](C)[C@H](NS(=O)(=O)c2ccc(C)cc2)COC(=O)CC=C[C@@H]1C | -0.734 | 1.84 | -0.172 | 0.0871 | -0.543 | -0.455 | -0.775 | -1.27 (inactive) | 0.0005 | -0.199 |
| CCOC(=O)C1=CCC(c2cccc3ccccc23)N(S(=O)(=O)c2ccc(C)cc2)C1 (stereo not given) | 0.609 | -0.0897 | 0.0346 | 0.323 | 1.46 | 1.21 | 1.01 | -1.05 (inactive) | 0.95 | -0.0237 |
| CO[C@H]1COC(=O)CC=C[C@H](C)COC(=O)[C@@H](OCc2ccccc2)C=C[C@@H]1C | -0.938 | 2.14 | -0.317 | -1.11 | -1.49 | 0.311 | 0.958 | 0.236 (inactive) | -0.0875 | -0.12 |
| C=CCNC(=O)[C@H]1[C@@H]2C(=O)O[C@@H](c3ccccc3)[C@@H](c3ccccc3)N2[C@@H](c2ccccc2OCCO)[C@]12C(=O)N(C(=O)OCCOC)c1ccc(C#CCNC(N)=O)cc12 | 0.173 | 0.912 | -0.0547 | 0.149 | 0.284 | 1.32 | 1.06 | -1.53 (inactive) | 0.428 | 0.0623 |
| COc1cc(CO)cc(I)c1O[C@H]1C=C(C(=O)NCCO)C[C@@H](NCCc2c[nH]c3ccccc23)[C@@H]1O | 0.318 | 0.52 | 0.0019 | 1.01 | 0.832 | -0.0224 | 1.01 | -0.389 (inactive) | 0.714 | -0.184 |
| COCCOC(=O)N1C(=O)[C@@]2(c3cc(C#CC4(O)CCCCCC4)ccc31)[C@H](C(=O)N1CCCCCCC1)[C@H]1C(=O)O[C@H](c3ccccc3)[C@H](c3ccccc3)N1[C@@H]2c1ccc(O)cc1 | 3.29 | 0.536 | 0.416 | 0.345 | 0.899 | 0.768 | 1.2 | -0.492 (inactive) | 2.81 | 1.11 |
| Cc1ccc(S[C@]2(C(=O)NC3CC3)CC(=O)N(Cc3cc(C(F)(F)F)cc(C(F)(F)F)c3)[C@@H]2c2ccc(CO)cc2)cc1 | -0.293 | 0.0772 | -0.138 | 0.138 | 0.1 | 0.522 | 1.24 | -0.799 (inactive) | 0.0733 | -0.295 |
| CCCC=C(CCC)[C@@H](NC(=O)c1ccc(C(F)(F)F)cc1)c1ccccc1 | -0.0795 | 0.333 | -0.0483 | -0.195 | 0.237 | -0.256 | 0.113 | 2.78 (inactive) | 0.587 | -0.0296 |
| CCN1C(C)=C(C(=O)OC)[C@@H](c2ccccc2)N2C(=O)[C@](O)(C(=O)OC)[C@@H](c3ccccc3)C(C(C)=O)=C12 | -0.0393 | -0.0183 | -0.0621 | 0.391 | 0.991 | -0.485 | 0.913 | -1.88 (inactive) | 0.283 | -0.262 |
| COc1cc(CO)cc(I)c1O[C@H]1C=C(C(=O)NCCO)C[C@@H](N(CC2CCCCC2)C(=O)c2cc3ccccc3oc2=O)[C@@H]1O | -0.336 | -0.0516 | -0.0513 | 0.233 | 0.363 | 0.0577 | 0.377 | -1.48 (inactive) | -0.52 | 0.0722 |
| Cc1ccc(S[C@]2(C(=O)NCCCN(C)C)CC(=O)N(C3CCCCC3)[C@@H]2c2ccc(CO)cc2I)cc1 | 1.93 | -0.697 | -0.113 | -0.546 | -0.197 | 0.266 | 0.942 | -1.31 (inactive) | 0.235 | -0.0645 |
| CCCC=C(CCC)[C@@H](NC(=O)c1ccccc1)c1ccccc1 | 0.969 | -0.239 | -0.0392 | -0.41 | -0.028 | -0.806 | -0.943 | -0.788 (inactive) | 0.636 | 0.304 |
